The results in this text go back to paper PMC8384837, “Expanding the binding specificity for RNA recognition by a PUF domain”.

What all share (test): yeast three-hybrid, YBZ-1, SC-Leu-His + 0.5 mM 3-AT, 4 days
Holding throughout (settings): tags: N-Gal4 AD-HA kept; label: inside an RPR1-promoter hybrid RNA with tandem MS2 sites; ssRNA

In one experiment the target is PUM1 PUF domain R4-QGA (Homo sapiens, UniProt Q14671 828-1176, N971Q;H972G;Q975A). The method, boiled down:
(§1)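 Each repeat of the Pumilio-1 PUF domain was randomized at its three base-contacting residues, and these libraries were co-expressed from a centromeric plasmid with matching RNA elements in strain YBZ-1. After four days on SC-Leu (input) or SC-Leu-His + 0.5 mM 3-AT (selection), the repeat regions were PCR-amplified and Illumina-sequenced. The interaction score compares variant frequency between input and selection as a log change, computed in log2 with a pseudocount of 1 for absent variants.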

The next experiment has as its target PUM1 PUF domain R8-RYK (Homo sapiens, UniProt Q14671 828-1176, N1122R;Q1126K). The method, boiled down: as §1
The next experiment concerns the target PUM1 PUF domain R8-RRA (Homo sapiens, UniProt Q14671 828-1176, N1122R;Y1123R;Q1126A). Summed up: as §1
In another experiment the target is PUM1 PUF domain R8-FYH (Homo sapiens, UniProt Q14671 828-1176, N1122F;Q1126H). Summed up: as §1
The next experiment concerns the target PUM1 PUF domain R8-RHV (Homo sapiens, UniProt Q14671 828-1176, N1122R;Y1123H;Q1126V). Summed up: as §1
A further experiment has as its target PUM1 PUF domain R5-GQA (Homo sapiens, UniProt Q14671 828-1176, C1007G;R1008Q;Q1011A). Summed up:
as §1

Another experiment has as its target PUM1 PUF domain R5-TND (Homo sapiens, UniProt Q14671 828-1176, C1007T;R1008N;Q1011D). The method, boiled down:
as §1

A further experiment addresses PUM1 PUF domain R5-AQR (Homo sapiens, UniProt Q14671 828-1176, C1007A;R1008Q;Q1011R). Summed up: as §1
A further experiment addresses PUM1 PUF domain R5-PHD (Homo sapiens, UniProt Q14671 828-1176, C1007P;R1008H;Q1011D). Summed up:
as §1

Another experiment deals with PUM1 PUF domain R5-SMS (Homo sapiens, UniProt Q14671 828-1176, C1007S;R1008M;Q1011S). Summed up: as §1
The next experiment concerns the target T1, PUM1 PUF domain R6-TWS (Homo sapiens, UniProt Q14671 828-1176, N1043T;Y1044W;Q1047S).
T1 sequence: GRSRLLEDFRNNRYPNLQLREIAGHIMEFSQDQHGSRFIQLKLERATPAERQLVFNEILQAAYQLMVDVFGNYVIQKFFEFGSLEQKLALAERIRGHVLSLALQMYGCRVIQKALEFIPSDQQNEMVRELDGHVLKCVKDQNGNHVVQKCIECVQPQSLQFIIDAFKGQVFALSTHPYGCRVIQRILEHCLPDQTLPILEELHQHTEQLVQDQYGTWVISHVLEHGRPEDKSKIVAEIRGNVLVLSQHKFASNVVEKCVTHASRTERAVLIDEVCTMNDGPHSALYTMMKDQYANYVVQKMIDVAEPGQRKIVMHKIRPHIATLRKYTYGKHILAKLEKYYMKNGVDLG
The method, boiled down:
as §1

The target of the next experiment is PUM1 PUF domain R1-RKQ (Homo sapiens, UniProt Q14671 828-1176, S863R;R864K). The method, boiled down: as §1
The target in another experiment is PUM1 PUF domain R5-KQR (Homo sapiens, UniProt Q14671 828-1176, C1007K;R1008Q;Q1011R). Summed up: as §1
Another experiment has as its target PUM1 PUF domain R5-HAD (Homo sapiens, UniProt Q14671 828-1176, C1007H;R1008A;Q1011D). The method, boiled down:
as §1

The target of another experiment is T2, PUM1 PUF domain R6-RPG (Homo sapiens, UniProt Q14671 828-1176, N1043R;Y1044P;Q1047G).
T2 sequence: T1 sequence with T216R, W217P, S220G
The method, boiled down: as §1

The target in another experiment is PUM1 PUF domain R7-QNR (Homo sapiens, UniProt Q14671 828-1176, S1079Q;E1083R). Summed up:
as §1

Another experiment deals with PUM1 PUF domain R7-RVR (Homo sapiens, UniProt Q14671 828-1176, S1079R;N1080V;E1083R). Summed up:
as §1

In another experiment the target is PUM1 PUF domain R7-QPK (Homo sapiens, UniProt Q14671 828-1176, S1079Q;N1080P;E1083K). Summed up:
as §1

Another experiment has as its target PUM1 PUF domain R7-ASR (Homo sapiens, UniProt Q14671 828-1176, S1079A;N1080S;E1083R). Summed up: as §1
In another experiment the target is PUM1 PUF domain R3-MCG (Homo sapiens, UniProt Q14671 828-1176, C935M;R936C;Q939G). The method, boiled down: as §1

Substitutions are numbered along the chain they refer to.

On to “GGCUAGAACUAGUGGAUCCCCCGGCGCCCGGCGGCUCGAGCCCGGGUAAGUGUAUAUAGUCUGCAUGCCGCCGGGCGCCAUGCCUGCAGGUCGACUCUAGAAAACAUG”, for which the binding signal with PUM1 PUF domain R4-QGA was 2.73 log2 enrichment (interaction score).
Consider “GGCUAGAACUAGUGGAUCCCCCGGCGCCCGGCGGCUCGAGCCCGGGUAAGCGUAAAUAGUCUGCAUGCCGCCGGGCGCCAUGCCUGCAGGUCGACUCUAGAAAACAUG”, for which the binding signal with PUM1 PUF domain R8-RYK is 7.26 log2 enrichment (interaction score); with PUM1 PUF domain R8-RRA it was 3.15 log2 enrichment (interaction score); with PUM1 PUF domain R8-FYH it was 2.85 log2 enrichment (interaction score); with PUM1 PUF domain R8-RHV, 5.23 log2 enrichment (interaction score).
On to “GGCUAGAACUAGUGGAUCCCCCGGCGCCCGGCGGCUCGAGCCCGGGUAAGUGUUAAUAGUCUGCAUGCCGCCGGGCGCCAUGCCUGCAGGUCGACUCUAGAAAACAUG”, for which the binding signal in the experiment with PUM1 PUF domain R5-GQA was 2.64 log2 enrichment (interaction score); with PUM1 PUF domain R5-TND it was 2.81 log2 enrichment (interaction score); with PUM1 PUF domain R5-AQR, 3.22 log2 enrichment (interaction score); with PUM1 PUF domain R5-PHD, 3.76 log2 enrichment (interaction score); with PUM1 PUF domain R5-SMS, 0.83 log2 enrichment (interaction score).
For “GGCUAGAACUAGUGGAUCCCCCGGCGCCCGGCGGCUCGAGCCCGGGUAAGUGAAAAUAGUCUGCAUGCCGCCGGGCGCCAUGCCUGCAGGUCGACUCUAGAAAACAUG”, the binding signal in the experiment with PUM1 PUF domain R6-TWS is 5.32 log2 enrichment (interaction score).
As to “GGCUAGAACUAGUGGAUCCCCCGGCGCCCGGCGGCUCGAGCCCGGGUAAGUGUAAAUGGUCUGCAUGCCGCCGGGCGCCAUGCCUGCAGGUCGACUCUAGAAAACAUG”, the binding signal in the experiment with PUM1 PUF domain R1-RKQ is 2.35 log2 enrichment (interaction score).
With “GGCUAGAACUAGUGGAUCCCCCGGCGCCCGGCGGCUCGAGCCCGGGUAAGUGUACAUAGUCUGCAUGCCGCCGGGCGCCAUGCCUGCAGGUCGACUCUAGAAAACAUG”, in the experiment with PUM1 PUF domain R4-QGA, the binding signal was 2.09 log2 enrichment (interaction score).
For “GGCUAGAACUAGUGGAUCCCCCGGCGCCCGGCGGCUCGAGCCCGGGUAAGUGUCAAUAGUCUGCAUGCCGCCGGGCGCCAUGCCUGCAGGUCGACUCUAGAAAACAUG”, the binding signal in the experiment with PUM1 PUF domain R5-AQR was 5.35 log2 enrichment (interaction score); with PUM1 PUF domain R5-KQR, 2.87 log2 enrichment (interaction score); with PUM1 PUF domain R5-HAD it was 6.65 log2 enrichment (interaction score).
Turning to “GGCUAGAACUAGUGGAUCCCCCGGCGCCCGGCGGCUCGAGCCCGGGUAAGUGUGAAUAGUCUGCAUGCCGCCGGGCGCCAUGCCUGCAGGUCGACUCUAGAAAACAUG”, the binding signal with PUM1 PUF domain R5-SMS is 2.69 log2 enrichment (interaction score).
For “GGCUAGAACUAGUGGAUCCCCCGGCGCCCGGCGGCUCGAGCCCGGGUAAGUGUAAAUAGUCUGCAUGCCGCCGGGCGCCAUGCCUGCAGGUCGACUCUAGAAAACAUG”, the binding signal with PUM1 PUF domain R6-TWS is 2.56 log2 enrichment (interaction score); with PUM1 PUF domain R8-RRA, 1.42 log2 enrichment (interaction score); with PUM1 PUF domain R5-KQR it was 0.64 log2 enrichment (interaction score); with PUM1 PUF domain R6-RPG it was 3.6 log2 enrichment (interaction score); in the experiment with PUM1 PUF domain R8-RHV it was 3.99 log2 enrichment (interaction score).
As to “GGCUAGAACUAGUGGAUCCCCCGGCGCCCGGCGGCUCGAGCCCGGGUAAGUCUAAAUAGUCUGCAUGCCGCCGGGCGCCAUGCCUGCAGGUCGACUCUAGAAAACAUG”, the binding signal was 3.58 log2 enrichment (interaction score) with PUM1 PUF domain R7-QNR, 0.98 log2 enrichment (interaction score) with PUM1 PUF domain R7-RVR and 4.87 log2 enrichment (interaction score) with PUM1 PUF domain R7-QPK.
Regarding “GGCUAGAACUAGUGGAUCCCCCGGCGCCCGGCGGCUCGAGCCCGGGUAAGUUUAAAUAGUCUGCAUGCCGCCGGGCGCCAUGCCUGCAGGUCGACUCUAGAAAACAUG”, the binding signal with PUM1 PUF domain R7-RVR is 4.32 log2 enrichment (interaction score); with PUM1 PUF domain R7-ASR, 2.25 log2 enrichment (interaction score).
As to “GGCUAGAACUAGUGGAUCCCCCGGCGCCCGGCGGCUCGAGCCCGGGUAAGUGUAAGUAGUCUGCAUGCCGCCGGGCGCCAUGCCUGCAGGUCGACUCUAGAAAACAUG”, in the experiment with PUM1 PUF domain R3-MCG, the binding signal was 2.55 log2 enrichment (interaction score).
